HTT aggregate: reduces HttQ103-GFP aggregates in PC12 cells; Potency, µM (series often up to 46.1 µM), usual class: inhibitors; actives 1.1% (n = 220,000); PC12 HttQ103-GFP aggregates, Acumen cytometry, 40 h; also: nearly all actives have a fitted effect of over 60% in size
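Aggregate formation scored by laser-scanning cytometer (488 excitation, 500–530 emission) in lysed PC12 cells expressing Q103-GFP after 100 nM tebufenozide induction; library tested in dose series, with ATPLite reagent added in the multiplex.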
HTT ATP protect: cytoprotection in Huntington HTT-Q103 PC12 cell model | actives 0.14% (n = 230,000) | Potency, µM (series often up to 56.4 µM), most hits filed as activators | PC12 HTT-Q103 induced, cytoprotection, ATP luminescence, 40 h; also: nearly all actives have a fitted effect of over 45% in size
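Compounds added alongside 100 nM tebufenozide, which induces toxic Q103 huntingtin exon 1-GFP in stable PC12 cells; surviving cells quantified by luminescent ATP measurement. Medium: phenol red-free DMEM, 5% equine and 5% calf serum.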
HPGD inh: HPGD (human) dehydrogenase inhibition | P15428 | purified HPGD, NADH fluorescence kinetic, PGE2 substrate | Potency, µM, usual class: inhibitors | actives 4.3% (n = 150,000); active = well fitted inhibition curve with a large enough effect, not every such curve was filed as active; inconclusive = small, poorly fitted or top-dose-only effect, or another doubt; inactive = no such curve, though single readings can be large or run the other way
Target sequence (P15428 whole entry, looked up): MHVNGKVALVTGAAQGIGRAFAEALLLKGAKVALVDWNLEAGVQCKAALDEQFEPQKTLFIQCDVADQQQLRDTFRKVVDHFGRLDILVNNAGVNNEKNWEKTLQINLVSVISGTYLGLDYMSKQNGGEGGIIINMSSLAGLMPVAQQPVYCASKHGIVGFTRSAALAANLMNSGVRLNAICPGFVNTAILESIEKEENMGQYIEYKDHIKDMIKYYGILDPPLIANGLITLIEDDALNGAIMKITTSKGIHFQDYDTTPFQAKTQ
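NADH formation kinetics: reaction with 30 uM PGE2 and 1 mM NAD+ (final), 20 nM enzyme, Tris-HCl pH 8 with Tween 20, after 15 min compound preincubation at room temperature. Fluorescence change, last versus first of five reads.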
ALDH1A1 block: ALDH1A1 (human) enzyme inhibition. P00352. Purified ALDH1A1, NADH fluorescence, propionaldehyde substrate. Potency, µM (titrated, usually from 75.3 µM), most hits filed as inhibitors. actives 7.3% (n = 220,000); active = well fitted inhibition curve with a large enough effect, not every such curve was filed as active; inconclusive = small, poorly fitted or top-dose-only effect, or another doubt; inactive = no such curve, though single readings can be large or run the other way
PNC assembly inh: blocks assembly of the perinucleolar compartment; PC3M PTB-GFP, PNC prevalence imaging, 16 h; hits give low values; activity change (PNC), negative = inhibition, % at 10 µM; actives 3.1% (n = 140,000);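 active = readout at or below -70, meaning at least 70% loss of cells showing the perinucleolar compartment, a nuclear body marking cancer cells; inconclusive = readout between -30 and a set limit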
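PC3M cells stably expressing PTB-GFP, 750–1000 cells/well, treated 16 h at 37 °C with compound (23 nl of library stock), in duplicate. After paraformaldehyde fixation and Hoechst stain, imaged at 20x; PNC prevalence scored by image analysis.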
RGS12 GoLoco inh: inhibitors of human Gai1-RGS12 GoLoco interaction (red fluorophore) | Potency, µM (series often up to 61.6 µM), usual class: inhibitors | Gai1:RGS12 GoLoco peptide FP, rhodamine, 10 min | actives 0.44% (n = 230,000) | P63096; active = well fitted inhibition curve with a large enough effect, not every such curve was filed as active; inactive = no such curve, though single readings can be large or run the other way; also: nearly all actives have a fitted effect of over 30% in size
Hits are given with their value; n = inactive; u = inconclusive; x = not tested or not shown; [ ] = dose if it differs, or a comment. Shown are actives, neighbours in structure and some others; about 11% of the full set was active somewhere. Unless noted, calls follow the shape of the dose curve; as a rule, active = well fitted curve in the direction sought with a large enough effect; inconclusive = small, poorly fitted or top-dose-only effect, or another doubt; inactive = no such curve, though single readings can be large; an effect the other way counts as inactive or inconclusive.

SMILES | HTT aggregate | HTT ATP protect | HPGD inh | ALDH1A1 block | PNC assembly inh | RGS12 GoLoco inh
CC(C)(C)N1C(=O)[C@H]2[C@@H]3[C@H](O)[C@H](O)CC(=O)[C@H]3CC[C@H]2C1=O | x | n[10 µM] | x | n[13.5 µM] | x | x
CCCCN1Cc2cc(C(=O)c3cc(F)ccc3O)cnc2NC1=O | u | n | u | u | n | n
CC(=O)N1CCc2cc(S(=O)(=O)CCC(=O)NCc3ccco3)ccc21 | n | n | x | n | x | n
Cc1cccc(-n2nnc3c(=O)n(CC(=O)Nc4cc(C)on4)cnc32)c1 | n | n | x | n | x | n
NC(=O)C1(N2CCCCC2)CCN(C(=O)CCCn2c(=O)[nH]c3ccsc3c2=O)CC1 | n | n | n | n | n | n
Cc1ccc(CCNC(=O)C2CC(c3ccc(C(F)(F)F)cc3)=NO2)cc1 (stereo not drawn) | n[9.22 µM] | n[10 µM] | x | x | x | n
Cc1c(Cc2ccccc2)c(=O)oc2cc(OC(=O)c3ccccc3)ccc12 | n | n[10 µM] | n | u | n | n
COc1cc(/C=C2\C(=O)ON=C2c2ccccc2)cc(OC)c1OC | n | n | 14.1µM | u | u | n
COc1ccc(C(=O)c2ccc(N3CCOCC3)cc2)c(OC)c1 | u | n | x | 1.1µM | u | x
O=C(OCC(=O)N1CCN(C(=O)c2ccco2)CC1)c1ccccc1O | n | n | n | n | n | n
CCCCC(=O)Nc1c(C)cc(C)cc1Cl | n[9.22 µM] | n | 35.5µM | n | u | n
Cn1cnnc1SCC(=O)OCN1C(=O)c2ccccc2C1=O | n | n | n | n | n | n
CCN(CC)C(=O)C1CCCN(Cc2ccccc2C(F)(F)F)C1 (stereo not drawn) | n | n[10 µM] | n | 3.5µM | n | n
CCOC(=O)Cn1c(=O)oc2cc(S(=O)(=O)Nc3cc(Cl)ccc3OC)ccc21 | n | n | n | u | -97 | n
O=C(CN(Cc1ccccc1)S(=O)(=O)c1ccc(Br)cc1)NCc1ccco1 | n | n | n | 12.6µM | n | n
COC(=O)/C=C/C1c2ccccc2C(OC)C1C (stereo not drawn) | x | n[10 µM] | x | n[13.5 µM] | x | x
CCOC(=O)c1cnn2c(N)c(C#N)nnc12 | n | n | n | n | -117 | n
Cn1c(Cc2cccs2)nnc1SCC(=O)N1CCCc2ccccc21 | n | n | n | n | u | n
CN(C)/C=C1\C(=O)ON=C1c1ccccc1 | n | u | x | n | x | n
O=C(COC(=O)C1(c2ccccc2F)CCCC1)N1CCN(C(=O)c2ccco2)CC1 | n | n[10 µM] | n | n | n | n
CC(C)CN(CC#N)CC(C)C | x | n[10 µM] | n | n[13.5 µM] | x | n[14.2 µM]
Cc1ccc(S(=O)(=O)N2CCC(=O)N(CCOCc3ccc(C(F)(F)F)cc3)CC2)cc1 | n | n | n | n | n | n
CC(=O)NC1CCCN(O)C(=O)/C=C(\C)CCOC(=O)C(NC(C)=O)CCCN(O)C(=O)/C=C(\C)CCOC(=O)C(NC(C)=O)CCCN(O)C(=O)/C=C(\C)CCOC1=O (stereo not drawn) | n[9.22 µM] | n[10 µM] | x | n | x | n
Cc1ccc2[nH]c3c(c2c1)CCC3=O | n | n | u | u | n | n
O=C(NCCC1=CCCCC1)C1CCN(S(=O)(=O)c2cccs2)CC1 | n | n | n | 13µM | u | n
SMILES | HTT aggregate | HTT ATP protect | HPGD inh | ALDH1A1 block | PNC assembly inh | RGS12 GoLoco inh
COc1ccc(CC(=O)Nc2ccc3c(c2)CCC3)cc1OC | 12.6µM | n | n | n | n | n
Cc1c(-c2ccccn2)c(=O)[nH]n1-c1ccc(F)cc1 | n[9.22 µM] | n | x | n | x | n
COC1=C(Nc2ccc(OC)cc2)C(=O)c2ccccc2C1=O | 12.6µM | n[10 µM] | 15.8µM | u | n | n
COc1ccc2ccccc2c1-c1c(OC)ccc2ccccc12 | x | n | n | n | x | n
CCc1ccc(OCc2nc(-c3ccccn3)no2)c(Br)c1 | n | n[10 µM] | 28µM | n | n | n
O=C(O)Cc1c[nH]c2ccc(O)cc12 | x | n[1.9 µM] | 22µM | u | x | n
C/C(=C(/CCO)SSC[C@@H]1CCCO1)N(C=O)Cc1cnc(C)nc1N | x | n | n | n | x | n
NN1C(=O)/C(=C\c2ccco2)SC1=S | n[9.22 µM] | n[10 µM] | x | 1.3µM | x | n
O=C(CSc1ccc(-c2ccco2)nn1)NCCc1ccccc1 | n | n | x | 7.1µM | x | n
CC(C)(C)NC(=S)NNC(=O)c1cccc(Br)c1 | 11µM | n | x | 11µM | x | n
COc1ccc(-n2cccc2C=O)cc1OC | n | n | n | n | n | n
CN1CCN(C(=O)c2cc(-c3ccc(O)cc3)on2)CC1 | x | n | x | x | x | x

High-throughput results (PubChem BioAssay)
